Screening results from PubChem.
tim23-1 inh: inhibits growth of tim23-1 mutant yeast; AID 463212; S. cerevisiae tim23-1 growth, BacTiter-Glo luminescence, 24 h; 330,000 tested, 1.3% active; inhibition, % at 20 µM;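 active = growth inhibition of the mutant yeast at or above 50%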;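 also: temperature-sensitive mutant grown at 25 °C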
TIM10 inh: inhibits growth of TIM10 yeast strain; S. cerevisiae TIM10 strain growth, BacTiter-Glo luminescence, 24 h; inhibition, % at 10 µM; 330,000 tested, 1.4% active; AID 463195;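 active = inhibition of 40% or more at the single tested concentration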;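 also: wild-type TIM10 isogenic control strain grown at permissive 25 °C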
tim10-1 inh: growth inhibitors of tim10-1 mutant yeast. 330,000 tested, 2.2% active. S. cerevisiae tim10-1 ts strain growth, BacTiter-Glo, 24 h. AID 463190. inhibition, % at 20 µM;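 active = inhibition of at least 40%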;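 also: mutant grown at 25 °C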
SKKanGAS inh: blocks kanamycin growth of S. pyogenes SKKanGAS strain. BacTiter-Glo, 6 h. inhibition, % at 7.5 µM. 300,000 tested, 1.3% active;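 active = mean replicate score, as percent of positive control median, at least 50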;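 also: strain carries kanamycin resistance gene driven by streptokinase promoter and grows in 40 µg/ml kanamycin; loss of luminescence reflects streptokinase promoter inhibition or plain growth inhibition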
ATG4B inh: ATG4B (human) cysteine protease inhibition; Q9Y4P1; ATG4B cleavage of LC3-PLA2, NBD-HPC fluorescence, 1 h; inhibition, % at 8.33 µM; 340,000 tested, 0.51% active; AID 504462; in the data active = inhibition above about 40%
Target sequence (Q9Y4P1 whole entry, looked up): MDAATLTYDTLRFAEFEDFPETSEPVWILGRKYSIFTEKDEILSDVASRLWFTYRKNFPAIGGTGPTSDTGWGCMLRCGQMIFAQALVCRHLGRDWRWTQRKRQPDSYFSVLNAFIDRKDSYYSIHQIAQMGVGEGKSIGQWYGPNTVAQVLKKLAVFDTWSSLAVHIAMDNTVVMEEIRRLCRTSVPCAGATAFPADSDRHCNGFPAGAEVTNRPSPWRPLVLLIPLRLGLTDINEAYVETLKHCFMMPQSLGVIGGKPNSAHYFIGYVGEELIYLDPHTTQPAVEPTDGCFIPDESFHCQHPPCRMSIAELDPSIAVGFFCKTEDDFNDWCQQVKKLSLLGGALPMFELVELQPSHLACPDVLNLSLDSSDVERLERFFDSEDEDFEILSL
PfHsp90 yeast 2: reduces growth (ATP signal) of yeast expressing P. falciparum Hsp90 | 310,000 tested, 0.32% active | inhibition, % at 9.4 µM | S. cerevisiae expressing PfHsp90, BacTiter-Glo ATP, 48 h; yeast lacking PDR1 and PDR3 efflux regulators;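 active = every replicate shows inhibition above about 80%, whatever the replicate mean, limit read from the data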
tim10 confirm: TIM10 yeast growth inhibition, confirmed; AID 463215; S. cerevisiae tim10 strain growth, BacTiter-Glo luminescence, 24 h; inhibition, % at 10 µM; shares compounds with TIM10 inh; 4,600 tested, 63% active;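 active = inhibition of yeast growth at or above a set limit in either of two replicates at 10 µM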; also: this counterscreen used the strain with wild-type TIM10
Of the large screens only hits and unclear results are named; the others gave an inactive call (follow-up assays come after a bar, where shown). Sampled rows, rich in hits. Any-hit rate of the full collection: about 4.7%.

COC(=O)Cc1[nH]nc2c1C(C1C=CCCC1)C(C#N)=C(N)O2 (stereo unspecified)	none
COc1cccc(Oc2cn[nH]c2-c2ccc(OCC(=O)NN)cc2O)c1	none
CC(=O)NC1(c2nnnn2CCOC(=O)Nc2ccc(Cl)cc2)CCCC1	none
C/C(=N\Nc1ccc(Cl)cc1)c1ccccn1	TIM10 inh 52 | tim10 confirm 34
Cc1c(Cl)cccc1NC(=S)NCCCN(C)C	TIM10 inh 46 | tim10 confirm inactive
CC(C)C[C@@H](CNCC(=O)[C@H](CC(C)C)NC(=O)c1[nH]cnc1C(=O)N[C@@H](C)CN)NC(=O)c1nc[nH]c1C(=O)N[C@@H](CC(C)C)C(=O)O	none (no result: tim23-1 inh, TIM10 inh, tim10-1 inh, SKKanGAS inh, ATG4B inh)
Cc1ccc(NC(=S)NCCC(c2ccccc2)c2ccccc2)c(C)c1	TIM10 inh 49, SKKanGAS inh 66 | tim10 confirm 33
COc1ccc(-c2cc3nnc(-c4ccccc4)nc3s2)cc1	none
Cc1ccc(-c2nnc(N(C)C(=O)c3cccnc3)s2)cc1	TIM10 inh 42 | tim10 confirm inactive
Cc1cc(N/N=C/c2c[nH]c3ccccc23)c2ccccc2n1	TIM10 inh 54 | tim10 confirm 34
Cn1c(Cn2nnc3ccccc32)nnc1SCC(=O)N1c2ccccc2Sc2ccccc21	none
COC(=O)c1cc2c(ccn2-c2ccc(F)cc2)n1CC(=O)C(C)(C)C	none
Cc1ccccc1-c1cc2c(nn1)-c1ccccc1C2=O	TIM10 inh 44 | tim10 confirm 30
CCN(CC)S(=O)(=O)c1cccc(C(=O)NCC2(N3CCOCC3)CCCCC2)c1	none (no result: SKKanGAS inh)
O=C(Cc1cccs1)N(Cc1ccco1)C1(C(=O)NC2CCCCC2)CCCCC1	TIM10 inh 43 | tim10 confirm inactive
CC(=O)Nc1cccc(Oc2nc(-c3ccccn3)nc3ccccc23)c1	TIM10 inh 45 | tim10 confirm 33
COc1cc(/C=C/c2cc[n+](C)cc2)ccc1OCC(=O)Nc1ccc(Cl)c(Cl)c1	TIM10 inh 42, SKKanGAS inh 60 | tim10 confirm inactive
COC(=O)C1=NNC2(C)C(=O)N(c3ccc(C)cc3)C(=O)C12 (stereo unspecified)	none
COc1ccccc1/C=C/C(=O)NC(=S)N1CCN(C)CC1	none (no result: SKKanGAS inh)
COc1ccc(-c2cc(-c3ccc(OC)c(OC)c3)n[nH]2)c(O)c1	TIM10 inh 47 | tim10 confirm inactive
S=c1[nH]nc(C2CCCCC2)n1/N=C/c1cccc(Br)c1	none
O=[N+]([O-])c1ccc(N2N=C(c3ccccc3)CC2c2ccccc2O)cc1 (stereo unspecified)	TIM10 inh 42, SKKanGAS inh 98, PfHsp90 yeast 2 108 (no result: ATG4B inh) | tim10 confirm 60
N#CC1=C(N)Oc2n[nH]c(-c3cccs3)c2C1c1ccccc1C(=O)O (stereo unspecified)	none
NNC(=S)Nc1ccc(C(F)(F)F)cc1Cl	TIM10 inh 44, SKKanGAS inh 61 | tim10 confirm inactive
O=C(Nc1cccc(S(=O)(=O)N2CCCCC2)c1)c1ccc([N+](=O)[O-])o1	TIM10 inh 46 | tim10 confirm inactive
CCOC(=O)N/N=C/c1ccccc1OCc1ccc(Cl)cc1	TIM10 inh 44 | tim10 confirm 33
Cc1cccc2nc(CSc3ccccc3N)cn12	none
COc1ccc([C@H]2CC(=O)C=C(/C=C/Cc3ccccc3)C2)cc1	TIM10 inh 47 (no result: SKKanGAS inh) | tim10 confirm 47
COCCCn1[nH]c2c3c(ccc2c1=O)C(=O)c1ccccc1C3=O	TIM10 inh 42 | tim10 confirm 47
Cc1ccc(C)c(NC(=S)N2CCN(c3ccccn3)CC2)c1	none
Cc1c(CC(=O)O)c(=O)oc2c(C)c3occ(-c4ccccc4)c3cc12	none
Cc1cc(C(=O)N2CCCC(CCC(=O)N3CCN(c4ccccn4)CC3)C2)c(C)o1 (stereo unspecified)	none
Cc1cc(C)n(CC(=O)NC2C(=O)N3C(C(=O)O)=C(CSc4nnc(C)s4)CSC23)n1 (stereo unspecified)	none (no result: SKKanGAS inh)
O=C(CCc1ccc(Oc2cc([N+](=O)[O-])cc([N+](=O)[O-])c2)cc1)NC1CCCC1	none
O=C(c1ccc(Br)cc1)C(CN1CCOCC1)c1ccccc1 (stereo unspecified)	TIM10 inh 51, PfHsp90 yeast 2 98 | tim10 confirm 60
CC1CCCC(C)N1S(=O)(=O)c1ccc(Cl)cc1 (stereo unspecified)	none
COc1ccccc1CNc1ccc(N2CCCCC2)cc1	TIM10 inh 54 | tim10 confirm inactive
CC(=O)Nc1ccc(C(=O)N/N=C/c2cc(Br)cc(Br)c2O)cc1	TIM10 inh 52 | tim10 confirm 31
O=[N+]([O-])c1cc([N+](=O)[O-])c2c(=Nc3ccccc3)n(-c3ccccc3)n(O)c2c1	TIM10 inh 50 | tim10 confirm 66
COCCOC(=O)C1=C(C)NC(=O)NC1c1cccc2ccccc12 (stereo unspecified)	TIM10 inh 51 | tim10 confirm inactive
Cc1ccccc1NCC(=O)N/N=C/c1c[nH]c2ccccc12	TIM10 inh 47 | tim10 confirm inactive
Cc1cccc(/C=N/n2c(C3CCCCC3)n[nH]c2=S)c1	TIM10 inh 40 | tim10 confirm 49
COc1ccc(NC(=O)CCCNC(=O)Cn2cnc3sc(C)c(C)c3c2=O)cc1OC	none
Cc1ccc(S(=O)(=O)NC2CC3CCC2C3)cc1 (stereo unspecified)	none (no result: PfHsp90 yeast 2)
COc1ccc2nc3sc(C(=O)NCCCN4CCc5ccccc5C4)cc3cc2c1	TIM10 inh 49 | tim10 confirm 57
CCS(=O)(=O)c1nc(S(=O)(=O)c2ccc(Cl)cc2)c(NCCN2CCOCC2)s1	none
Cc1ccccc1-c1cccc([C@@H]2C[C@H]3[C@H](CON3C)CN2C)c1	none (no result: tim23-1 inh, TIM10 inh, tim10-1 inh, SKKanGAS inh)
CSC1=NC(=O)/C(=C/c2ccc(SC)cc2)S1	TIM10 inh 49 (no result: PfHsp90 yeast 2) | tim10 confirm inactive
CCOc1cc(C=O)c(Br)cc1OC1CCCC1	TIM10 inh 40 | tim10 confirm inactive
CC(C)(C)C1CCC(=NNC(=S)Nc2cccnc2)CC1 (stereo unspecified)	TIM10 inh 44 | tim10 confirm 35
O=C(OCc1cn(Cc2ccccc2)nn1)c1ccccc1	none
O=[N+]([O-])c1cccc(-c2cc(-c3cc(Br)ccc3O)[nH]n2)c1	TIM10 inh 47 | tim10 confirm 43
O=C(NCC1(c2ccccc2)CCCC1)c1ccc(Br)cc1	TIM10 inh 41 | tim10 confirm inactive
N#CC1=C(N)Oc2n[nH]c(-c3cccs3)c2C1c1cccs1 (stereo unspecified)	TIM10 inh 46 | tim10 confirm inactive
COc1cc(/C=C2/SC(=S)N(Cc3ccccc3)C2=O)ccc1OCC(=O)O	none
O=S(=O)(c1ccccc1F)N1CCN(c2nc(-c3cccnc3)nc3ccccc23)CC1	none (no result: SKKanGAS inh, PfHsp90 yeast 2)
O=C1c2ccc([N+](=O)[O-])cc2C(=O)N1c1ccc([N+](=O)[O-])cn1	none
CCN(Cc1ccccc1)S(=O)(=O)c1ccc2c(c1)NC(=O)CS2	none
c1ccc(-c2nc(N3CCCCCC3)nc(-n3ccnc3)n2)cc1	TIM10 inh 48, SKKanGAS inh 86 | tim10 confirm inactive
CCOC(=O)CC1=NN(c2ccccc2)C(=O)/C1=C\c1ccc(OC)cc1OC	TIM10 inh 48 | tim10 confirm inactive
